mHTT-CaM PPI inh – mHTT-calmodulin interaction abrogation. P42858. AlphaScreen His-mHTT/GST-CaM binding, luminescence. inhibition, % at 15 µM. 190,000 compounds, 3.6% hits. AID 1671202;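 note: 0% = both proteins with DMSO and 100% = one protein alone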
Target sequence (P42858 whole entry, looked up, stated change not applied): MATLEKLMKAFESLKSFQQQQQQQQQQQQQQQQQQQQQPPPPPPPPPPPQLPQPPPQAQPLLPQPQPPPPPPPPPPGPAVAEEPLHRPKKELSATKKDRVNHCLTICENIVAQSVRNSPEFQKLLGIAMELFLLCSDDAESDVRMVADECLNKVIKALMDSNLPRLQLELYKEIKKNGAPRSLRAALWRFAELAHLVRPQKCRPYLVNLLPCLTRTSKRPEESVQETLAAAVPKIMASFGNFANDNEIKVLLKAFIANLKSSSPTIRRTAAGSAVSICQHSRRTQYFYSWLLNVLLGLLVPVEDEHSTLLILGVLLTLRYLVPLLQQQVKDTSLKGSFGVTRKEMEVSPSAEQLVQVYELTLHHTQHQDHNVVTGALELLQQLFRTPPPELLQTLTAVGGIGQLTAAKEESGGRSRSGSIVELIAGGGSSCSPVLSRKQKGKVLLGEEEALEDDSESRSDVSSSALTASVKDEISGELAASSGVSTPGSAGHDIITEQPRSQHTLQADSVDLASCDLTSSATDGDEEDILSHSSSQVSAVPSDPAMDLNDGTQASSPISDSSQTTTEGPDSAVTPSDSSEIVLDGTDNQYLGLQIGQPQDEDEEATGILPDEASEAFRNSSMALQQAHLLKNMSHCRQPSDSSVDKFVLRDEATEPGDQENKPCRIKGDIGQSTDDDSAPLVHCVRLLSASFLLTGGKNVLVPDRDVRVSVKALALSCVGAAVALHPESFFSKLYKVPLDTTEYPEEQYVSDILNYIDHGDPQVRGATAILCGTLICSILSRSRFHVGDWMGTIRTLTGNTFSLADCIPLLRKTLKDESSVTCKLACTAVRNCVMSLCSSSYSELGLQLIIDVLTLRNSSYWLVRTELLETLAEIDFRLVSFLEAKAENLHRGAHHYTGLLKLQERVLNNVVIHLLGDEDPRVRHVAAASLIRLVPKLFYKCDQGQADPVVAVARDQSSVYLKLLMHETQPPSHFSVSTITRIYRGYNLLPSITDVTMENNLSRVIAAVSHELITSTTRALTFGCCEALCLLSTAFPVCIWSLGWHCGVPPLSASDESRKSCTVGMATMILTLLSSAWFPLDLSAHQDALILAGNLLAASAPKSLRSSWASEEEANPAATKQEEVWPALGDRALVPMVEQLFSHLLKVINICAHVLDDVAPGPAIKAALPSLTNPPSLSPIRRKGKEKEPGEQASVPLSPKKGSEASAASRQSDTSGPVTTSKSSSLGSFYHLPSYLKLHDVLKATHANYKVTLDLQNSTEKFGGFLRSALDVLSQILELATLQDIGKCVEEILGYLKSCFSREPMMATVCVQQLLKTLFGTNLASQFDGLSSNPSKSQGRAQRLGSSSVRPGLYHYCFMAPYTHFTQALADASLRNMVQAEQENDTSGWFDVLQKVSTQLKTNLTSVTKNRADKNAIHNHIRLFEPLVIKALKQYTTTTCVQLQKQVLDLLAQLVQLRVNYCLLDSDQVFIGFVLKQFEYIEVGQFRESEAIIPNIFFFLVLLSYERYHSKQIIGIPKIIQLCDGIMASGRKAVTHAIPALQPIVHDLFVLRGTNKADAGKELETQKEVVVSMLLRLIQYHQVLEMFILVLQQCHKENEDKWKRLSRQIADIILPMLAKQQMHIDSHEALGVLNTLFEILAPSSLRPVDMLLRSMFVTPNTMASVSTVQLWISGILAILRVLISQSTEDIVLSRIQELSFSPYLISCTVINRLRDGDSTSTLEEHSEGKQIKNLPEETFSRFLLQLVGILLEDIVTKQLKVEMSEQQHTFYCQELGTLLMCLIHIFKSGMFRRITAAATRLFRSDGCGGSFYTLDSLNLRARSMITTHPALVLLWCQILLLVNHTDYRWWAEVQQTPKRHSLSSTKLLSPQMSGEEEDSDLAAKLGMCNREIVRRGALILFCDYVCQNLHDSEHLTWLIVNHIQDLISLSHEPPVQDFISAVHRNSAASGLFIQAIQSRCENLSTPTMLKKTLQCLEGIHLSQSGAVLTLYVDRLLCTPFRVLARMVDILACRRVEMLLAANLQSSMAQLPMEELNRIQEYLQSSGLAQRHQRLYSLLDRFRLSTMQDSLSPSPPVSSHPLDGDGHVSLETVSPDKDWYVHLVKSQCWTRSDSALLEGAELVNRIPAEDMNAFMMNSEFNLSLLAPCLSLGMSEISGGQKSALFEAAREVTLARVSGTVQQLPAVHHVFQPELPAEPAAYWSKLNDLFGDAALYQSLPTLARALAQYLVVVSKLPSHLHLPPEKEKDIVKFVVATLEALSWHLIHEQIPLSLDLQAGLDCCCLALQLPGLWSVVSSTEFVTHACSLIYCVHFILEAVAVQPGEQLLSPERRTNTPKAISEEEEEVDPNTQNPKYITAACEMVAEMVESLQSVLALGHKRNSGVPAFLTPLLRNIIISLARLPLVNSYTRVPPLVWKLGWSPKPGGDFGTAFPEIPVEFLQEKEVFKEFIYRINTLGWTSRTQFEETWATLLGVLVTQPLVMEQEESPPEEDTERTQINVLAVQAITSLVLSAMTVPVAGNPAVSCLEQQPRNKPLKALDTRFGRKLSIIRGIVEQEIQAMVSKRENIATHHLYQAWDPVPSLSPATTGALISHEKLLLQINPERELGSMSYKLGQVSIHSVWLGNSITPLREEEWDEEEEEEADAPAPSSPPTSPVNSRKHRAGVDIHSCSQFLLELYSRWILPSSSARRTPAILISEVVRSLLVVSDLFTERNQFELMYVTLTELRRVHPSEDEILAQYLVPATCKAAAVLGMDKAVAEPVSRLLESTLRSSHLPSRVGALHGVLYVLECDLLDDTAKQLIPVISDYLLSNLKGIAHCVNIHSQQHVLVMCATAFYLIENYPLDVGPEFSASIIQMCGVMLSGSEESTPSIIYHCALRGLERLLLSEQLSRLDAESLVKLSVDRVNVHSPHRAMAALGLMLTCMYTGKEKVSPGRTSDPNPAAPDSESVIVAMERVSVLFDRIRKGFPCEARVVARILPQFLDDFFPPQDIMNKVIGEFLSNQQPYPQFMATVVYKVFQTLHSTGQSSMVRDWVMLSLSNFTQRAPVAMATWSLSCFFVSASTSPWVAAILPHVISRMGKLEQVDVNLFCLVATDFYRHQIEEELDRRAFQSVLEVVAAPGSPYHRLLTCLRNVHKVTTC
Pf apPOL block – Pf-apPOL DNA polymerase inhibition | inhibition, % at 10 µM | AID 1794808 | Recombinant Pf-apPOL, molecular beacon fluorescence, 1.5 h | 210,000 compounds, 0.25% hits
* = called active by the depositor; nt = no result given. The list is not random: actives were taken first. Their share in the collection is about 3.6%. Cut-off read from the data, not from the text of the source: active = inhibition above about 50%; inactive = the rest.

SMILES | mHTT-CaM PPI inh | Pf apPOL block
CCCn1cc2c3c(cccc31)CN(C(=O)c1ccc(OC)cc1)CC2 | 78* | -3
O=C(NCCN1CCC(Cc2ccccc2)CC1)c1ccc2c(c1)NC(=O)C1CCCCN21 (stereo not drawn) | 97* | 2
COc1ccc(-c2nc3n(n2)C(=O)CC(c2cccc([N+](=O)[O-])c2)S3)cc1 (stereo not drawn) | 8 | 8
O=C(Cc1ccc(Cl)cc1)Nc1nnc(C2CC(=O)N(c3ccc(F)cc3)C2)o1 (stereo not drawn) | 71* | -4
COc1cc(NC(=O)C2CCN(c3nccc4sc(C)cc34)CC2)cc(OC)c1OC | 52* | -4
COc1cc2c(cc1OC)CN(C(=O)C(c1ccccc1)n1cccc1)CC2 (stereo not drawn) | 65* | 6
Cc1ccc(CNC(=O)c2ccc3c(c2)Sc2ncccc2C(=O)N3C)cc1 | -5 | -5
COc1ccc(C(=O)Nc2c3c(nn2-c2ccc(C)cc2C)CSC3)cc1 | 8 | -74
COc1ccc(-c2cc3n(n2)CCCN(Cc2ccoc2)C3)cc1 | 13 | -3
CN(C)c1ccc(/C=C/c2cc(C(F)(F)F)[nH]c(=O)n2)cc1 | 20 | -5
Cc1cc(C)nc(-n2nc(C)c3c2NC(=O)CC3c2ccc3ccccc3c2)n1 (stereo not drawn) | 70* | -1
CC(C)(C)n1nc2c(c1NC(=O)c1ccc(F)cc1)CSC2 | 58* | -4
O=C(NC(Nc1ccccc1)C(Cl)(Cl)Cl)c1ccc(Br)cc1 (stereo not drawn) | 57* | 4
CCC(=O)Nc1nc2ccccc2n1CC | -2 | -15
CC(=O)N1N=C(c2ccc(Br)cc2)CC1c1ccc(Br)cc1 (stereo not drawn) | 4 | -10
Cc1ccc(S(=O)(=O)NC2CCCCC2)cc1[N+](=O)[O-] | 0 | -2
CN(C)c1ccc(C(=O)N2CCc3cn(C)c4cccc(c34)C2)cc1 | 1 | -4
COc1cc(Br)c(S(=O)(=O)N2CCN(c3ccc(C)c(C)c3)CC2)cc1OC | 53* | 1
Cc1ccc(Cl)cc1NC(=O)C(=O)O | -4 | -6
COc1ccc(CNc2nc(-c3ccccc3)nnc2C)cc1 | 56* | -5
CC(C)c1noc(C2CCCCN2Cc2ccc(N(C)C)cc2)n1 (stereo not drawn) | 54* | 4
CCOc1ccc(NC(=O)c2c(NC(=O)CN3CCN(C)CC3)sc3c2CCC3)cc1 | 1 | -6
O=C1/C(=C/c2ccccc2F)Sc2ccccc21 | 58* | -5
CCc1cc(C(=O)N2CCCCC2)nc2cc(-c3ccsc3)nn12 | -1 | -6
O=C(NCCC1=CCCCC1)c1ccncc1 | -3 | 2
SMILES | mHTT-CaM PPI inh | Pf apPOL block
COc1c(C(=O)N2CCCC2)sc2cc(Cl)ccc12 | 1 | -2
COc1ccc(C(=O)N2CCc3c(c(C(=O)NCc4ccccc4)nn3C)C2)c(OC)c1 | 51* | -10
CCCc1cc(-c2[nH]ncc2-c2ccc3c(c2)OCCCO3)c(O)cc1OC | 76* | -7
COc1ccc(CNS(=O)(=O)c2ccc3nc(-c4ccccc4)[nH]c3c2)cc1 | 4 | 8
CCOC(=O)c1c(Nc2ccccc2F)sc(C(=O)c2ccc(Cl)cc2)c1N | nt | -1
CCC(=O)Nc1cc(C(=O)NCc2cc(F)cc(F)c2)c2ccc(C)nc2c1 | 54* | 0
Cc1cccc(NC(=O)NC2CCN(c3ccccc3)C2=O)c1 (stereo not drawn) | -3 | -6
Nc1c(C(=O)Nc2nccs2)sc2nc3c(cc12)CCCCC3 | 64* | 6
O=C(NCCCN1CCCCC1)C1CCN(c2nc3cccnc3s2)CC1 | -14 | -7
CC1=NN(c2cccc(Br)c2)C(=O)/C1=C/c1ccc(N(C)C)cc1 | 24 | -5
Brc1cccc(CN2CCC(N3CCCCC3)CC2)c1 | 10 | 3
Cc1ccc(N(CN2C(=O)c3ccccc3C2=O)C(=O)C(F)(F)F)cc1 | -6 | 5
COC(=O)c1ccc(=O)oc1 | -8 | nt
Cc1ccccc1-c1ccc2oc(C3CCCN3S(C)(=O)=O)nc2c1 (stereo not drawn) | 90* | -4
Cc1cc2[nH]c(C(=O)Nc3ccccc3Cl)c(CN3CCOCC3)c2s1 | 20 | 33
O=C(C=Cc1ccc2c(c1)OCCCO2)c1ccccc1OCc1ccccc1 | -3 | -3
CC1(C)C2CCC1(CS(=O)(=O)Nc1cccc(F)c1)C(=O)C2 (stereo not drawn) | -6 | -3
O=C(Nc1cc([N+](=O)[O-])ccc1C(=O)Nc1cccnc1)c1ccccc1 | 4 | -1
O=c1/c(=C/c2cccc(F)c2)sc2nc(-c3ccc(Cl)cc3)nn12 | 4 | -2
NC(CS(=O)(=O)c1ccc(F)cc1)=NOC(=O)c1ccc(Cl)cc1 | nt | -1
O=C(c1cccs1)N1N=C(c2cccs2)CC1c1cc([N+](=O)[O-])ccc1O (stereo not drawn) | 48 | 2
Cc1ccc(S(=O)(=O)N(CC(=O)Nc2ccc(C(N)=O)cc2)c2ccccc2Cl)cc1 | 39 | -3
COC(=O)C1CN(Cc2ccccc2)CCS(=O)(=O)N1Cc1ccc(C(F)(F)F)cc1 (stereo not drawn) | 87* | -2
O=C(Nc1c(C(=O)Nc2ccccc2)cnn1-c1ccccc1)c1ccccc1 | 11 | 3
Cn1nc(-c2nc(Cc3ccccc3)no2)c2c1CCN(C(=O)NCc1ccccc1)C2 | 19 | -3
SMILES | mHTT-CaM PPI inh | Pf apPOL block
Cc1nccn1CCNC(=O)C(=O)NC(C)(C)C | -10 | -3
CCc1ccc2nc(NCCN3CCOCC3)sc2c1 | -20 | -16
COc1ccc2[nH]cc(CCN3CC(C(=O)Nc4ccc(Cl)cc4)CC3=O)c2c1 (stereo not drawn) | 40 | -3
COCCCNC(=O)C1Cc2ccccc2N2CCOCC12 (stereo not drawn) | -1 | -3
O=C(Nc1ccc2c(c1)OCCO2)c1ccccc1O | 6 | -4
Clc1ccc(Nc2nc(-c3cccnc3)cs2)cc1 | 0 | -3
Cc1ccc(CCNC(=O)c2ccc(N3C(=O)NC4CC3(C)Oc3ccccc34)cc2)cc1 (stereo not drawn) | 49 | -6
Cc1ccccc1N1CCN(C(C)C(=O)NCc2cccnc2)CC1 (stereo not drawn) | 6 | -7
Oc1ccc(-c2csc(-c3ccccc3)n2)cc1O | 26 | 0
O=C1C(c2ccccn2)=C(O)c2ccccc21 | 4 | 1
CSc1nnc2c(n1)OC(c1ccc(Cl)cc1)N(C(C)=O)c1ccccc1-2 (stereo not drawn) | 54* | 7
CCC(C)(C(=O)NC1CCCC1)N(Cc1cccs1)C(=O)c1cnccn1 (stereo not drawn) | 3 | -5
O=C(c1ccc([N+](=O)[O-])cc1)c1ccc2c(c1)OCCCO2 | 1 | -12
CCn1ncc(Br)c1C(=O)Nc1cccc(C(=O)O)c1 | 0 | -3

Screening results from PubChem BioAssay.
